# According to ChEMBL document CHEMBL3433997, “St. Jude Leishmania screening dataset” (2016):
# Assays:
# Assay type in all cases: functional
# [1] = target: Solute carrier family 2, facilitated glucose transporter member 1 (Homo sapiens) (UniProt P11166); assay: ST_JUDE_LEISH: Cytotoxicity at 2uM final concentration against transgenic Leishmania Mexicana promastigotes LmGLUT1 that are glucose transport deficient and complemented with the human glucose transporter GLUT1. Activity is measured by DNA content using SYBR green in vitro
# [2] = target: Hexose transporter 1 (Plasmodium falciparum) (UniProt O97467); assay: ST_JUDE_LEISH: Cytotoxicity at 2uM final concentration against transgenic Leishmania Mexicana promastigotes LmPfHT that are glucose transport deficient and complemented with the Plasmodium falciparum hexose transporter. Activity is measured by DNA content using SYBR green in vitro
# [3] = target: Glucose transporter (Leishmania mexicana) (UniProt O61059); assay: ST_JUDE_LEISH: Cytotoxicity at 2uM final concentration against transgenic Leishmania Mexicana promastigotes LmGT2 that are glucose transport deficient and complemented with the L. Mexicana glucose transporter 2. Activity is measured by DNA content using SYBR green in vitro
# Solute carrier family 2, facilitated glucose transporter member 1 (Homo sapiens), sequence (P11166 whole entry): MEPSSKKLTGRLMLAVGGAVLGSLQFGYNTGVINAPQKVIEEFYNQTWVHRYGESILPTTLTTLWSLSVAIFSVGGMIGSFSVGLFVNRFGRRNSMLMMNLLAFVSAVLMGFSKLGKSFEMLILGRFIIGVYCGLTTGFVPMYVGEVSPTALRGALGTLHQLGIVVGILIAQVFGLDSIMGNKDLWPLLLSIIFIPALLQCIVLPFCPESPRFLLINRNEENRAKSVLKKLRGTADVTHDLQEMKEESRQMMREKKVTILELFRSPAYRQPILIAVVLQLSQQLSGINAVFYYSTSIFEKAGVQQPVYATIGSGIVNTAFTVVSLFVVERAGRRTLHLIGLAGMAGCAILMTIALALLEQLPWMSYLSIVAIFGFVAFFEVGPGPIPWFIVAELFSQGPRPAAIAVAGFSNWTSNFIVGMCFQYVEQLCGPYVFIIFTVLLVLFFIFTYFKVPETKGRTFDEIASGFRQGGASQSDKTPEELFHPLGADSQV
Structure (SMILES),inhibition [1] [%],inhibition [2] [%],inhibition [3] [%]
N=C(N)Nc1nc(-c2cccc(NC(=O)C(F)(F)F)c2)cs1,2.35,2.8,3.35
O=C(CSc1nc(-c2ccccc2Cl)ns1)Nc1cccc(Cl)c1,1.59,1.79,0.35
CCNc1cc(C)nc(Nc2ccc(NS(=O)(=O)c3ccccc3)cc2)n1,17.8,11,5.64
Cc1cc(C2CCN(CCCCNC(=O)c3ccc(-c4ccc(C(F)(F)F)cc4)cc3)CC2)c(C)cc1OCCOC1CCCCO1 (centres undefined),1.45,-0.6,2.21
CCN1CCN(c2cc(C)c3cc(NC(=O)C=Cc4cccc(OC)c4OC)ccc3n2)CC1,5.91,11.3,1.27
Cc1[nH]c(C)c(-c2ccc(OCc3cc(C(F)(F)F)cc(C(F)(F)F)c3)nc2)c(=O)c1Cl,6.26,9.78,4.84
O=C(COc1ccccc1Cc1ccccc1)Nc1cc(Cl)ccc1-n1cncn1,4.5,4.62,3.15
Cc1cccc(CNc2nc(C)cc(NCCC(=O)Nc3ccccc3)n2)c1,10.3,11.3,5.57
Cn1nccc1C(=O)NCCNCc1ccc(-c2cccc(-c3nc4ccccc4[nH]3)c2)cc1,-0.28,-0.94,0.68
CCc1cn(CCCOC)c2ccc(C(=O)N[C@@H](Cc3ccccc3)[C@H](O)CNCc3cccc(C(F)(F)F)c3)cc12,3.43,2.52,2.24
CN(C)CCN(C)Cc1ccc(-c2ccc(NC(=O)c3cccc(C#N)c3)cc2)cc1,3.64,2.58,0.19
COc1ccc2ccccc2c1CCCCN1CCN(CC(c2ccc(F)cc2)N2CCC(N3CCCC3)CC2)CC1 (centres undefined),3.25,3.63,7.05
CCc1cc(I)c2c(c1)C(NCCCNc1cc(=O)c3ccccc3[nH]1)CCN2 (centres undefined),2.28,4.39,1.86
